Values joined by “and” are separate entries in the source; they are usually repeats but may differ in a detail not shown here. Equal values may be shown once. Among all 16,000 compounds or so, about 5,800 (36%) were called active. Not shown: some 23% with an inconclusive outcome. Calls follow the shape of the dose curve; as a rule, active = well fitted curve in the direction sought with a large enough effect; inconclusive = small, poorly fitted or top-dose-only effect, or effect the other way; inactive = no such curve, though single readings can be large or run the other way. This is one part of the list. The source holds several records for some structures; these can differ, active in one and inactive in another.
The molecules below were run against Cytochrome P450 2C19 (Homo sapiens) (UniProt P33261) (assay: Cytochrome panel assay with activity outcomes). Conditions: recombinant CYP, pro-luciferin dealkylation, luminescence, p450-cyp2c19; series mostly up to 57.1 µM; activity, negative = inhibition: at the top concentration.
% is scaled to controls: 0 for no effect and ±100 for the full control effect.

Cytochrome P450 2C19 (Homo sapiens), sequence (P33261 whole entry, looked up): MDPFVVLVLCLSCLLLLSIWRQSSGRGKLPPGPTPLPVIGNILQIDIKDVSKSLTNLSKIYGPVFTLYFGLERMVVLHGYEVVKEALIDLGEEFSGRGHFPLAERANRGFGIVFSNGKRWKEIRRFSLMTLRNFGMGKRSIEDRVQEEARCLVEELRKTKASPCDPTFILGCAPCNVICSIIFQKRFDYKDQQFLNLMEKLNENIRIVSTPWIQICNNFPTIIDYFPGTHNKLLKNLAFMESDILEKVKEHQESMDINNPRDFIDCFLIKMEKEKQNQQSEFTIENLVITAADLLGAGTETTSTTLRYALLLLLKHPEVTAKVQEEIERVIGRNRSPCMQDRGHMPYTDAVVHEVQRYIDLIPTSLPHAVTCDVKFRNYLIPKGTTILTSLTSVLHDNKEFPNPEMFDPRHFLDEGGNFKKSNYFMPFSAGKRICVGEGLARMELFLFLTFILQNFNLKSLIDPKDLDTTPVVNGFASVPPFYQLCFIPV

Structure (SMILES)	activity, negative = inhibition	AC50
Nc1nc(N)c2nc(CNc3ccc(C(=O)N[C@H](CCC(=O)O)C(=O)O)cc3)cnc2n1	2.1% (inactive)	
Cc1nc2sccc2c(=O)n1-c1ccccc1Cl		2.82 µM (active)
c1ccc(N2CC3(CCNCC3)C2)cc1	-41.3% (inactive)	
O=C(O)[C@@H]1[C@H](C(=O)O)[C@]2(Cl)C(Cl)=C(Cl)[C@@]1(Cl)C2(Cl)Cl	-2.94% [at 11.4 µM] (inactive)	
O=C(Nc1ccccc1)N1CCC2(CC1)CCN(C(=O)Oc1ccccc1)CC2	-36.7% (inactive)	
Nc1nc(N)c(N=Nc2ccc([As](=O)(O)O)c(O)c2)c(N)n1	31% [at 11.4 µM] (inactive)	
CN1C(=O)C(=Cc2ccc(N3CCCCCC3)o2)C(=O)N(C)C1=S		2.24 µM (active)
c1ccc2c(c1)-c1ccccc1C2N1CC2CCC(CC2)C1	-44.5% [at 11.4 µM] (inactive)	
O=[As](O)(O)c1ccc(NCc2ccccc2)cc1	1.27% [at 11.4 µM] (inactive)	
NCCc1ccc(S(=O)(=O)F)cc1	-34% (inactive)	
COc1ccc2c(c1)CCC1C2CC[C@]2(C)[C@H](NCCCCCCN3C(=O)C=CC3=O)CC[C@@H]12 (stereo not given in full)	33.9% (inactive)	
Cc1cc(OCC(=O)OC(C)C)c2c3c(c(=O)oc2c1)CCCC3		3.55 µM (active)
O=C(c1ccccc1F)c1cn(CC(=O)N2CCOCC2)c2ccccc12		10 µM (active)
C[N+](C)(C)[C@H](Cc1c[nH]c(=S)[nH]1)C(=O)O	-22.8% [at 11.4 µM] (inactive)	
Cc1ccc(S(=O)(=O)N[C@@H](CCCCN)C(=O)CCl)cc1	-18.9% (inactive)	
CC1=C2C(=O)[C@@H]3[C@@H](CC=C4C[C@@H](O)CC[C@@]43C)[C@H]2CC[C@@]12O[C@H]1C[C@H](C)CN[C@H]1[C@@H]2C	15.9% [at 11.4 µM] (inactive)	
COc1cc([C@H]2c3cc4c(cc3[C@@H](O)[C@@H]3COC(=O)[C@H]23)OCO4)cc(OC)c1OC		10 µM (active)
NCCc1c[nH]c2ccccc12	-13.2% (inactive)	
CC1(C)N(O)C(c2ccc(C(=O)O)cc2)=[N+]([O-])C1(C)C	17.1% (inactive)	
Cc1o[nH]c(=O)c1C[C@H](N)C(=O)O		inactive and 2.51 µM (active)
N[C@H](CCl)C(=O)O	-7.13% (inactive)	
c1ccc(CN2CCC3(CCc4ccccc43)CC2)cc1		2.51 µM (active)
COc1ccc2c(c1OC)C(=O)O[C@H]2[C@H]1c2cc3c(cc2CCN1C)OCO3		1.26 µM (active)
Cc1ccc2c(c1)N(CCC(=O)N1CCC3(CC1)OCCO3)C(=O)C(C)O2 (stereo not given)		0.708 µM (active)

Structure (SMILES)	activity, negative = inhibition	AC50
c1ccc(N2CCC3(CCNCC3)CC2)cc1	-25.2% (inactive)	
O=C(CCN1CC2CCC(CC2)C1)c1cccs1	-19% [at 11.4 µM] (inactive)	
O=C(Oc1ccc([N+](=O)[O-])cc1)N1CCC(N2CCCCC2)CC1	-32.1% (inactive)	
CCCCc1ccc(-c2nc(NC(=O)C3C4CCC(O4)C3C(=O)O)sc2C)cc1 (stereo not given)		3.98 µM (active)
N#CCCN		inactive
Cc1cc(NC(=O)CCC(=O)N2CCC3(CC2)OCCO3)no1	17.5% (inactive)	
c1ccc2c(N3CCNCC3)cccc2c1	41% (inactive)	
C=C[C@]12CN(C)[C@H]3C1[C@@]1(C(=O)Nc4ccccc41)[C@H]1C[C@H]2[C@H]3CO1	12.4% [at 25.6 µM] (inactive)	
CP(=O)(O)CCCN		inactive
Cc1cc(C)nc(NC2=NCCS2)n1	-7.47% (inactive)	
OCc1cnc[nH]1	-19.3% (inactive)	
NC(=NCCc1ccc(I)cc1)SCCCc1cnc[nH]1	-36.4% (inactive)	
c1cc(CCN2CCCCC2)ccn1	9.84% [at 11.4 µM] (inactive)	
Cc1ccccc1-c1nc(CS(=O)CC(=O)N2CCC3(CC2)OCCO3)c(C)o1 (stereo not given)		10 µM (active)
N[C@H](Cc1o[nH]c(=O)c1Cl)C(=O)O		1.26 µM (active)
C=CCN1CC[C@]23c4c5ccc(O)c4O[C@@H]2/C(=N/NC(=O)c2ccccc2)CC[C@@]3(O)[C@H]1C5	-19.2% (inactive)	
CC(=O)O/C(=C1/C[C@H]2[C@@H]3CC=C4C[C@@H](OC(C)=O)CC[C@]4(C)[C@@H]3CC[C@]2(C)C1=O)C(F)(F)F	10.6% [at 11.4 µM] (inactive)	
c1ccc([C@H]2CNCc3ccccc32)cc1	-8.22% (inactive)	
CSCC[C@@H](N)P(C)(=O)O	29.3% [at 11.4 µM] (inactive)	
CN1CC[C@@]2(CCCN(C(=O)c3ccco3)C2)C1	7.21% (inactive)	
O=NN(Cc1ccc(Cl)cc1)[C@@H](C(=O)O)c1ccccc1		0.398 µM (active)
NCCCNCCSP(=O)(O)O	-12% (inactive)	
CCCCN1C(=O)/C(=C\c2ccco2)C(=O)N(CCc2ccccc2)C1=O		10 µM (active)
CCN1C[C@]2(COC(=O)c3ccccc3N3C(=O)C[C@H](C)C3=O)CC[C@H](OC)[C@@]34[C@@H]5C[C@H]6[C@H](OC)[C@H]5[C@](O)(C[C@@H]6OC)[C@@](O)([C@@H](OC)[C@@H]23)[C@@H]14	3.08% (inactive)	

Structure (SMILES)	activity, negative = inhibition	AC50
C=CCn1c(O)c(C(C)=NCCCN2CCOCC2)c(=O)[nH]c1=O	4.51% (inactive)	
N[C@H](Cc1ccc2oc3cc(=O)c4ccccc4c-3nc2c1)C(=O)O	-35.8% [at 11.4 µM] (inactive)	
CN(C)[C@@H]1C(=O)C(C(N)=O)=C(O)[C@]2(O)C(=O)C3=C(O)c4c(O)cccc4[C@](C)(O)[C@H]3C[C@@H]12	-41.8% [at 11.4 µM] (inactive)	
CC1=C(CC[C@H](C)CO)O[C@@H]2C[C@@H]3[C@H]4CC[C@H]5C[C@@H](O)CC[C@]5(C)[C@@H]4CC(=O)[C@@]3(C)[C@@H]12	-3.33% [at 11.4 µM] (inactive)	
Cc1cc(C)c(-n2c(O)c(C=NCCN3CCOCC3)c(=O)[nH]c2=O)c(C)c1	-7% (inactive)	
O=C1Nc2ccc(I)cc2/C1=C/c1cc(Br)c(O)c(Br)c1	-34.5% (inactive)	
Nc1nc(N)c(N=Nc2ccc([As](=O)(O)O)cc2)c(=O)[nH]1	19% [at 11.4 µM] (inactive)	
O=C(Oc1ccccc1)N1CCC2(CCCN(Cc3ccccc3)C2)CC1	-12.9% (inactive)	
CC(=O)[C@]1(O)CC[C@@H]2[C@H]3C[C@@H](C)C4=CC(=O)CC[C@@]4(C)[C@H]3[C@@H](O)C[C@]21C	-31.5% [at 11.4 µM] (inactive)	
COc1ccccc1CC1C(=O)C2CCN1CC2 (stereo not given)	-29.3% (inactive)	
COc1cc(-c2ccc(=O)[nH]n2)ccc1OC(F)F		15.8 µM (active)
C[N+]1(C)CCc2cc3c(cc2[C@@H]1[C@@H]1OC(=O)c2c1ccc1c2OCO1)OCO3	18.5% (inactive)	
CN1CCc2cc3c(cc2[C@@H]1[C@@H]1OC(=O)c2c1ccc1c2OCO1)OCO3		0.0501 µM (active)
COC(=O)C[C@](O)(CCCC(C)(C)O)C(=O)O[C@@H]1C(OC)=C[C@]23CCCN2CCc2cc4c(cc2[C@H]13)OCO4	-41% (inactive)	
CC[N+](CC)(CCCNC1=CC(=O)C(NCCC[N+](CC)(CC)Cc2ccccc2)=CC1=O)Cc1ccccc1	-21.1% (inactive)	
Cc1c2ccncc2c(C)c2c1[nH]c1ccccc12		3.16 µM (active)
CN1CCc2cccc(Cl)c2CC1	25.1% (inactive)	
CN1CCc2cc(O)cc3c2[C@H]1Cc1ccc(O)c(O)c1-3	-16.9% (inactive)	
CN(C)CCN(C)CCc1ccc(Cl)c(Cl)c1		10 µM (active)
COc1ccc(C2NCc3ccc4c(c3-n3cccc32)OCO4)cc1OC (stereo not given)		3.16 µM (active)
C1C[C@@H]2CN(CCCN3CCOCC3)[C@@H](C1)O2	-1.65% [at 11.4 µM] (inactive)	
COc1cc2ccccc2c2cc([N+](=O)[O-])oc12	-34.1% [at 11.4 µM] (inactive)	
COC[C@H]1OC(=O)c2coc3c2[C@@]1(C)C1=C(C3=O)[C@H]2CCC(=O)[C@@]2(C)C[C@H]1OC(C)=O	-4.95% (inactive)	
CCC(=O)O[C@@](Cc1ccccc1)(c1ccccc1)[C@@H](C)CN(C)C	15.8% [at 25.6 µM] (inactive)	

Structure (SMILES)	activity, negative = inhibition	AC50
CS(=O)(=O)N1CCCC(C(=O)N2CCC3(CC2)OCCO3)C1 (stereo not given)		10 µM (active)
CN(C)CS/C(N)=N/[C@H](O)C(Cl)(Cl)Cl	-3.05% [at 11.4 µM] (inactive)	
C#CCN[C@@H](C)Cc1ccccc1	12.5% (inactive)	
C/C=C1\C[N@@+]2(C)CC[C@@]34C(=C(C=O)[C@H]1C[C@H]32)Nc1ccccc14	4.17% [at 25.6 µM] (inactive)	
NC(N)=NN=Cc1c(Cl)cccc1Cl	27.6% [at 25.6 µM] (inactive)	
CCC1(CCSC(=N)N)C(=O)NC(=O)NC1=O	20.6% [at 11.4 µM] (inactive)	
CN1[C@@H]2CC[C@H]1CC(O[C@@H](c1ccccc1)c1ccccc1N)C2 (stereo not given in full)	19.3% (inactive)	
NCCc1ccc(S(=O)(=O)O)cc1[N+](=O)[O-]	-6.86% [at 11.4 µM] (inactive)	
N[C@@H](CSC1c2ccccc2-c2ccccc21)C(=O)O	-32.5% [at 11.4 µM] (inactive)	
CC(C)COC(=O)OCN1C(=O)CN(CCN2CC(=O)N(COC(=O)OCC(C)C)C(=O)C2)CC1=O	1.24% (inactive)	
COc1ccc(C[C@H]2c3cc(OC)c(OC)cc3CCN2C)cc1OC	-22.8% [at 25.6 µM] (inactive)	
CC(=O)c1ccc2c(c1)N(CCCN(C)C)c1ccccc1S2	-0.627% [at 25.6 µM] (inactive)	
CCCCn1c(N)c(C(=O)NCc2cccs2)c2nc3ccccc3nc21		3.98 µM (active)
C/C=C1\C[C@H](C)[C@@](O)(CO)C(=O)OCC2=CCN3CC[C@@H](OC1=O)[C@@H]23	-42% [at 25.6 µM] (inactive)	
c1ccc(CCCCN2CCC(c3ccccc3)CC2)cc1		15.8 µM (active)
COC(=O)N1CCC2(CCN(CC(C)C)CC2)CC1	-27.3% (inactive)	
CCCC(=O)Nc1ccc(N2CCN(CC)CC2)c(Cl)c1	-15.6% (inactive)	
CCNC(=O)[C@@H]1O[C@@H](n2cnc3c(N)ncnc32)[C@H](O)[C@H]1O	-29.8% (inactive)	
OC(c1ccccc1)(c1ccccc1)C1CCNCC1		inactive
CCN=C=NCCCN(C)C	27.1% [at 11.4 µM] (inactive)	
CC[N+](C)(C)c1cccc(O)c1	-25.1% [at 25.6 µM] (inactive)	
NC[C@H](O)c1cc(O)c(O)cc1F	15.1% (inactive)	
O=C(O)c1nn(Cc2ccc(Cl)cc2Cl)c2ccccc12	-10% (inactive)	
